Assay results taken from the supplement of paper PMC12636033.
± gives the standard deviation of the averaged measurements. In all, about 33,000 sequences were measured (“E-score (rank enrichment, -0.5 to 0.5)”: median about -0.0075, highest 2% from about 0.23 on). The entries come from a sample that favours the highest values as a whole.

Test system: WT Max(13-93) synthetic (M65Nle)
Assay: PBM 8-mer E-score (E-score (rank enrichment, -0.5 to 0.5)); higher = stronger preferential binding
Procedure: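 Protein binding microarray (universal PBM chip covering all 10-mers in fixed probe flanks) with chemically synthesized human Max(13-93) bHLH-LZ analogs (not full-length Max) bearing noncanonical residues (hArg, Tha, Aib, Nle at 65) and aromatic Cys staples. Read-out per 8-mer (and its reverse complement): E-score (rank-based enrichment, -0.5 to 0.5) and Z-score of median probe intensity.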

Q: With CATGATGC as the sequence, how does the “PBM 8-mer E-score” value read?
A: Its value is 0.124 ± 0.073.

Q: How did the “PBM 8-mer E-score” value turn out when GCACATCC was run?
A: The value was -0.00788 ± 0.08.

Q: Which “PBM 8-mer E-score” value does the source give for GCTAAAAC here?
A: Its value is -0.101 ± 0.028.

Q: How did the “PBM 8-mer E-score” value turn out when ACTACAGT was run?
A: The value was 0.0566 ± 0.059.

Q: ATTAATAC was tested. Which “PBM 8-mer E-score” value did it give?
A: Its value is 0.102 ± 0.0018.

Q: With TTGAAAAA as the sequence, how does the “PBM 8-mer E-score” value read?
A: Its value is 0.234 ± 0.043.

Q: ATATTTAC was tested. Which “PBM 8-mer E-score” value did it give?
A: The value was 0.23 ± 0.07.

Q: CTATTTTA was tested. Which “PBM 8-mer E-score” value did it give?
A: Its value is 0.0787 ± 0.12.

Q: CCTCAGGC was tested. Which “PBM 8-mer E-score” value did it give?
A: Its value is -0.057 ± 0.056.

Q: GTATATTA was tested. Which “PBM 8-mer E-score” value did it give?
A: The value was 0.226 ± 0.027.

Q: How did the “PBM 8-mer E-score” value turn out when CATATTAG was run?
A: Its value is 0.15 ± 0.046.

Q: For GCATGACA, which “PBM 8-mer E-score” value is on record?
A: Its value is 0.2006 ± 0.0015.

Q: For GCAAGCAA, which “PBM 8-mer E-score” value is on record?
A: The value was -0.0138 ± 0.026.

Q: CCAGGCGG was tested. Which “PBM 8-mer E-score” value did it give?
A: The value was -0.0313 ± 0.028.

Q: Which “PBM 8-mer E-score” value does the source give for CTGTGTAA here?
A: The value was -0.00451 ± 0.0057.

Q: With AAACATGT as the sequence, how does the “PBM 8-mer E-score” value read?
A: The value was 0.315 ± 0.018.

Q: AATGTGAC was tested. Which “PBM 8-mer E-score” value did it give?
A: The value was -0.0272 ± 0.014.

Q: For CAAAAATA, which “PBM 8-mer E-score” value is on record?
A: Its value is 0.185 ± 0.02.

Q: TCGAGACA was tested. Which “PBM 8-mer E-score” value did it give?
A: The value was -0.125 ± 0.06.

Q: With ACGCGCGA as the sequence, how does the “PBM 8-mer E-score” value read?
A: The value was 0.114 ± 0.066.

Q: For AGTAAACG, which “PBM 8-mer E-score” value is on record?
A: The value was 0.0125 ± 0.018.

Q: For AAGGTGAC, which “PBM 8-mer E-score” value is on record?
A: Its value is -0.1212 ± 0.00044.

Q: For AGTAGACC, which “PBM 8-mer E-score” value is on record?
A: Its value is -0.143 ± 0.07.

Q: For AGCCTGGA, which “PBM 8-mer E-score” value is on record?
A: The value was -0.148 ± 0.017.

Q: With AAATATTA as the sequence, how does the “PBM 8-mer E-score” value read?
A: Its value is 0.219 ± 0.04.

Q: CGCAAGCA was tested. Which “PBM 8-mer E-score” value did it give?
A: Its value is 0.1148 ± 0.001.

Q: How did the “PBM 8-mer E-score” value turn out when GTCGTCCA was run?
A: Its value is -0.159 ± 0.064.

Q: For ATAAAGTC, which “PBM 8-mer E-score” value is on record?
A: Its value is 0.258 ± 0.062.

Q: CCATAACC was tested. Which “PBM 8-mer E-score” value did it give?
A: Its value is 0.145 ± 0.0043.

Q: Which “PBM 8-mer E-score” value does the source give for CAATCACA here?
A: Its value is 0.247 ± 0.019.

Q: Which “PBM 8-mer E-score” value does the source give for GGTATACA here?
A: Its value is 0.0958 ± 0.069.

Q: How did the “PBM 8-mer E-score” value turn out when GTGATGTA was run?
A: The value was 0.239 ± 0.0057.

Q: AGTGTTTA was tested. Which “PBM 8-mer E-score” value did it give?
A: Its value is 0.0808 ± 0.099.

Q: How did the “PBM 8-mer E-score” value turn out when TAACAAAA was run?
A: The value was 0.166 ± 0.0052.

Q: Which “PBM 8-mer E-score” value does the source give for CCGACCCG here?
A: The value was -0.101 ± 0.18.

Q: Which “PBM 8-mer E-score” value does the source give for AAGTTAAC here?
A: The value was 0.18 ± 0.0042.

Q: Which “PBM 8-mer E-score” value does the source give for TTACACAA here?
A: Its value is 0.00996 ± 0.084.

Q: For ATGGCGAA, which “PBM 8-mer E-score” value is on record?
A: Its value is 0.104 ± 0.068.

Q: Which “PBM 8-mer E-score” value does the source give for AATGCATC here?
A: Its value is 0.163 ± 0.044.

Q: ACGTGATC was tested. Which “PBM 8-mer E-score” value did it give?
A: Its value is 0.365 ± 0.03.

Q: How did the “PBM 8-mer E-score” value turn out when GCGTGTAC was run?
A: Its value is 0.125 ± 0.015.

Q: CGCGATGA was tested. Which “PBM 8-mer E-score” value did it give?
A: The value was -0.0499 ± 0.057.

Q: Which “PBM 8-mer E-score” value does the source give for AAACCCTG here?
A: Its value is 0.124 ± 0.14.

Q: How did the “PBM 8-mer E-score” value turn out when AACGACGA was run?
A: The value was -0.113 ± 0.23.

Q: With CAAAAAAA as the sequence, how does the “PBM 8-mer E-score” value read?
A: Its value is 0.248 ± 0.0035.

Q: How did the “PBM 8-mer E-score” value turn out when CAATGGAG was run?
A: Its value is 0.0245 ± 0.12.

Q: How did the “PBM 8-mer E-score” value turn out when TATCATAA was run?
A: The value was 0.239 ± 0.1.

Q: For AGAAAAGC, which “PBM 8-mer E-score” value is on record?
A: The value was 0.121 ± 0.075.

Q: Which “PBM 8-mer E-score” value does the source give for CTGTATTA here?
A: Its value is 0.138 ± 0.0022.

Q: AGCGGAAA was tested. Which “PBM 8-mer E-score” value did it give?
A: The value was -0.00668 ± 0.13.

Q: Which “PBM 8-mer E-score” value does the source give for AAATACGT here?
A: The value was 0.152 ± 0.043.

Q: How did the “PBM 8-mer E-score” value turn out when ATACGCTC was run?
A: Its value is 0.0772 ± 0.0077.

Q: CGTGGCAC was tested. Which “PBM 8-mer E-score” value did it give?
A: The value was 0.251 ± 0.063.

Q: Which “PBM 8-mer E-score” value does the source give for AAAAATAT here?
A: Its value is 0.256 ± 0.017.

Q: Which “PBM 8-mer E-score” value does the source give for CCACATGG here?
A: Its value is 0.366 ± 0.0054.

Q: How did the “PBM 8-mer E-score” value turn out when ACATCACG was run?
A: Its value is 0.0554 ± 0.057.

Q: With CGCTAGTA as the sequence, how does the “PBM 8-mer E-score” value read?
A: Its value is -0.0479 ± 0.0027.

Q: For CCGGCCCA, which “PBM 8-mer E-score” value is on record?
A: The value was -0.197 ± 0.085.

Q: For CATAAAAA, which “PBM 8-mer E-score” value is on record?
A: The value was 0.213 ± 0.085.

Q: Which “PBM 8-mer E-score” value does the source give for GCGCGCCC here?
A: Its value is 0.00746 ± 0.051.

Q: How did the “PBM 8-mer E-score” value turn out when ATACTAAC was run?
A: The value was 0.159 ± 0.022.

Q: Which “PBM 8-mer E-score” value does the source give for AACAGACA here?
A: The value was 0.184 ± 0.011.

Q: CTGTGCCC was tested. Which “PBM 8-mer E-score” value did it give?
A: Its value is -0.035 ± 0.08.

Q: With CGCCTTAG as the sequence, how does the “PBM 8-mer E-score” value read?
A: The value was -0.0361 ± 0.042.

Q: Which “PBM 8-mer E-score” value does the source give for GTGCTGGA here?
A: The value was -0.0429 ± 0.077.

Q: How did the “PBM 8-mer E-score” value turn out when CCGTGCGC was run?
A: Its value is 0.0359 ± 0.14.

Q: With AGAGCTAG as the sequence, how does the “PBM 8-mer E-score” value read?
A: Its value is -0.0196 ± 0.051.

Q: How did the “PBM 8-mer E-score” value turn out when CCACGTCC was run?
A: The value was -0.0561 ± 0.11.

Q: How did the “PBM 8-mer E-score” value turn out when TCGGTAGA was run?
A: The value was -0.128 ± 0.0077.

Q: Which “PBM 8-mer E-score” value does the source give for ACACGCAT here?
A: The value was 0.159 ± 0.043.

Q: How did the “PBM 8-mer E-score” value turn out when AATTATCC was run?
A: Its value is 0.0573 ± 0.0067.

Q: For AATGTGTC, which “PBM 8-mer E-score” value is on record?
A: Its value is 0.0393 ± 0.0075.

Q: How did the “PBM 8-mer E-score” value turn out when AGGCCAAA was run?
A: Its value is -0.0704 ± 0.025.

Q: With CCACATCG as the sequence, how does the “PBM 8-mer E-score” value read?
A: The value was -0.114 ± 0.056.

Q: With AGGTGTTC as the sequence, how does the “PBM 8-mer E-score” value read?
A: The value was 0.0938 ± 0.013.

Q: For AATTAAAT, which “PBM 8-mer E-score” value is on record?
A: Its value is 0.253 ± 0.024.

Q: Which “PBM 8-mer E-score” value does the source give for AATGCAAC here?
A: The value was 0.172 ± 0.014.

Q: Which “PBM 8-mer E-score” value does the source give for TAGGCCAA here?
A: The value was -0.0597 ± 0.035.

Q: With GAAACATC as the sequence, how does the “PBM 8-mer E-score” value read?
A: The value was 0.0695 ± 0.12.

Q: Which “PBM 8-mer E-score” value does the source give for ACGCACGA here?
A: The value was 0.143 ± 0.032.

Q: For CTATAACC, which “PBM 8-mer E-score” value is on record?
A: Its value is 0.0479 ± 0.05.

Q: CACATAAC was tested. Which “PBM 8-mer E-score” value did it give?
A: The value was 0.108 ± 0.067.

Q: With CACGCTCG as the sequence, how does the “PBM 8-mer E-score” value read?
A: Its value is 0.266 ± 0.035.

Q: For ACGTGTGC, which “PBM 8-mer E-score” value is on record?
A: Its value is 0.348 ± 0.0039.

Q: For TAAGGAGA, which “PBM 8-mer E-score” value is on record?
A: Its value is 0.0617 ± 0.054.

Q: CCGATTAG was tested. Which “PBM 8-mer E-score” value did it give?
A: Its value is 0.0704 ± 0.0021.

Q: With AAACGTGG as the sequence, how does the “PBM 8-mer E-score” value read?
A: The value was 0.206 ± 0.021.
